This note sets out measurements from PubChem BioAssay (NCATS).

Results filed as inconclusive are left out. Active and inactive are the calls of the source. Unless noted, the call rests on the fitted dose curve; in most records, active means well fitted curve in the direction sought with a large enough effect; inconclusive means small, poorly fitted or top-dose-only effect, or another doubt; inactive means no such curve, though single readings can be large; an effect the other way counts as inactive or inconclusive.

Test [1] in a line: qHTS Assay for Identification of Small Molecule Inducers of Hypoxia Response (AID 2120; active means well fitted curve in the direction sought with a large enough effect in the signal ratio, with a control signal flat, not every such curve was filed as active; the % refers to the signal ratio). In short, it runs like this:
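HRE-bla ME-180 cells in Opti-MEM with 0.5% dialyzed FBS, pre-plated 4-5 h, then compound titration for 17 h at 37 degrees Celsius. CCF4 loaded 2.5 h at room temperature; 460/530 nm ratio gave %Activity and AC50 for induction.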
(In general: In qHTS, concentration-response curves come from the screen itself.)

Test [2] is described as follows: qHTS for differential inhibitors of proliferation of Plasmodium falciparum line 7G8 (AID 1815).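 Further: parasite growth measured after three days of incubation.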 Further: potency means the concentration at half of the fitted maximal effect.
The nature of test [3]: qHTS for differential inhibitors of proliferation of Plasmodium falciparum line GB4 (AID 1816).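 Further: parasite growth measured after 72 h incubation.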 Further: potency means the concentration at half of the fitted maximal effect. The conditions noted are these: Potency: Plasmodium falciparum GB4 proliferation inhibition.
Test [4] can be described thus: qHTS for differential inhibitors of proliferation of Plasmodium falciparum line 3D7 (AID 1876). Further: potency means the concentration at half of the fitted maximal effect.
A short description of test [5]: qHTS for differential inhibitors of proliferation of Plasmodium falciparum line D10 (AID 1877).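 Further: parasites grown with compound for 72 h before DNA staining.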 Further: potency means the concentration at half of the fitted maximal effect.
Test [6] is described as follows: qHTS for differential inhibitors of proliferation of Plasmodium falciparum line W2 (AID 1883).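 Further: parasites grown with compound for 72 h before lysis and staining.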 Further: potency means the concentration at half of the fitted maximal effect. The following applies: Potency: Plasmodium falciparum W2 proliferation inhibition.
The nature of test [7]: qHTS for differential inhibitors of proliferation of Plasmodium falciparum line HB3 (AID 1886).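 Further: parasites grown with compound for 72 h before SYBR Green readout.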 Further: potency means the concentration at half of the fitted maximal effect. The conditions noted are these: Potency: Plasmodium falciparum HB3 proliferation inhibition.
A short description of test [8]: Validation screen for inhibitors of Lassa infection (AID 463096; calls by dose curve).
Test [9] is described as follows: Counterscreen for APE1 Inhibitors: Fluorescent Dye Displacement Validation Assay (AID 1707). In short, it runs like this:
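Thiazole Orange displacement from dsDNA: 250 nM ThO with 50 nM TAMRA-labelled abasic-site (tetrahydrofuran) duplex in 50 mM Tris-HCl pH7.5, 50mM NaCl, 2 mM MgCl2, 0.01% Tween-20. Loss of endpoint fluorescence (ex 480 nm, em 540 nm) flags DNA binders.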

The nature of test [10]: qHTS for differential inhibitors of proliferation of Plasmodium falciparum line Dd2 (AID 1882). Further: series mostly up to about 29 µM; nearly all actives have a fitted effect of over 65% in size. The conditions noted are these: Potency: Plasmodium falciparum Dd2 proliferation inhibition. The procedure, abridged:
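Dd2-infected erythrocytes (0.3% parasitemia, 2.5% hematocrit final) incubated with compound 72 h at 37 C, 5% CO2; lysed with saponin/Triton buffer containing SYBR Green I, incubated overnight in the dark, then read by fluorescence (485/535 nm). Normalized to 0.29 uM artemisinin and DMSO.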

Test [11] has as its target Ferritin light chain (Equus caballus) (UniProt P02791). In words: qHTS Validation Assay for Identification of Novel General Anesthetics (AID 2323). Further: series mostly up to about 77 µM. In short, it runs like this:
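Competitive displacement of the profluorescent anesthetic 1-AMA (50% saturated, PBS) from 10 uM apoferritin, 10 min, room temperature. Activity is normalized 380/535 nm fluorescence; concentration-response fitted with a four-parameter Hill equation.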

Test [12] concerns the target ATP-dependent DNA helicase Q1 (Homo sapiens) (UniProt P46063). The experiment in a line: qHTS Validation Assay for Inhibitors of RecQ-Like Dna Helicase 1 (RECQ1) (AID 2353). The procedure, abridged: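 50 nM RECQ1T1 preincubated 15 min with compound in Tris pH 8.0 buffer with MgCl2, DTT, Tween-20 and 2.5 ug/ml poly(dI-dC); started with 200 nM TAMRA/BHQ-2 forked duplex and 2 mM ATP. Unwinding read as fluorescence (525/598 nm), two reads 2 h apart.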

The nature of test [13]: Cytometric Cell-Based qHTS for Inhibitors of the mTORC1 Signaling Pathway in MEF (Tsc2-/-, p53-/-) Cells (AID 2660).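 Further: percent of cells above a phospho-rpS6 to PI ratio cutoff in each well; series mostly up to about 38 µM.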 The procedure, abridged: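 Readout: Alexa-488 phospho-rpS6 (Ser235/236) intensity divided by PI intensity, thresholded against 7.5 nM rapamycin wells and reported as % positive cells. PI cell count served as the viability measure. Compound exposure was 24 hrs at 37 degree Celsius.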

The nature of test [14]: High Content Imaging Cell-Based qHTS for Inhibitors of the mTORC1 Signaling Pathway in MEF (Tsc2-/-, p53-/-) Cells (AID 2666).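 Further: percent of cells scored positive for phospho-rpS6 Ser235/236 immunostaining by imaging.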 The procedure, abridged:
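Phospho-rpS6 (Ser235/236) immunofluorescence, normalized and scored as % positive cells using rapamycin and DMSO controls, was read in empty-vector Tsc2-/-, p53-/- MEFs after 24 h compound exposure at 37 C; propidium iodide counted cells.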

A short description of test [15]: High Content Imaging Cell-Based qHTS for Inhibitors of the mTORC1 Signaling Pathway in MEF Cells (AID 2667). Further: potency means the concentration at half of the fitted maximal effect. The procedure, abridged:
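WT MEFs (Tsc2-/-, p53-/- re-expressing Tsc2), in DMEM + 10% FBS, were treated with compound for 24 h at 37 C. Cells were then fixed and stained for phospho-rpS6 Ser235/236 with propidium iodide as cell count. Values are % positive cells, with thresholds set against rapamycin-treated cells.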

A short description of test [16]: Cytometry Cell-Based qHTS for Inhibitors of the mTORC1 Signaling Pathway in MEF cells (AID 2668).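 Further: Tsc2-/- p53-/- mouse embryonic fibroblasts stably re-expressing wild-type Tsc2; percent cells positive for phospho-rpS6 Ser235/236 relative to propidium iodide stain; series mostly up to about 38 µM.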 The procedure, abridged:
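Phospho-rpS6 (Ser235/236) immunofluorescence over PI signal, scored as % positive cells using thresholds from 7.5 nM rapamycin and DMSO wells, after 24 h compound exposure of WT-Tsc2-rescued Tsc2-/-, p53-/- MEFs. PI cell count recorded for viability.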

Test [17] can be described thus: Validation screen for small molecules that induce DNA re-replication in MCF 10A normal breast cells (AID 463097). Further: nearly all actives have a fitted effect of over 60% in size. In short, it runs like this:
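Read-out is Hoechst total nuclear intensity by fluorescence scanning imager, flagging increased high-DNA-content nuclei. Compounds were incubated with MCF 10A cells for 48 hr (37 C, 5% CO2) before 40 min staining.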

In test [18] the target is Endonuclease 4 (Escherichia coli (strain K12)) (UniProt P0A6C1). In words: Counterscreen for APE1 Inhibitors: qHTS Validation Assay for Inhibitors of Endonuclease IV (AID 1708). In short, it runs like this:
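E. coli EndoIV at 2 nM final, preincubated 15 min at room temperature with compound, then 50 nM TAMRA/BHQ-2 THF abasic-site duplex added. Buffer: 50 mM Tris-HCl pH 7.5, 50 mM NaCl, 2 mM MgCl2, 1 mM DTT, 0.01% Tween-20. Kinetic fluorescence increase, third minus first read.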
Background: The purpose of a counterscreen is to sort out artefacts and off-target activity.

Test [19] has as its target Ubiquitin carboxyl-terminal hydrolase 2 (Homo sapiens) (UniProt O75604). In words: qHTS Validation Assay for Inhibitors of Ubiquitin-specific Protease USP2a Using CHOP2 as the Reporter (AID 463106). In short, it runs like this:
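USP2 core (10 nM final) was preincubated with compound 30 min at RT in pH 8.0 Tris/CaCl2/beta-ME/CHAPS buffer. Ub-CHOP2 and reporter substrate (25 nM final each) were then added, with fluorescence (Ex 485/Em 531) read after 60 min. Data were normalized to NEM full inhibition and fitted to concentration-response curves.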

Chain of ATP-dependent DNA helicase Q1 (Homo sapiens) (P46063 whole entry, looked up): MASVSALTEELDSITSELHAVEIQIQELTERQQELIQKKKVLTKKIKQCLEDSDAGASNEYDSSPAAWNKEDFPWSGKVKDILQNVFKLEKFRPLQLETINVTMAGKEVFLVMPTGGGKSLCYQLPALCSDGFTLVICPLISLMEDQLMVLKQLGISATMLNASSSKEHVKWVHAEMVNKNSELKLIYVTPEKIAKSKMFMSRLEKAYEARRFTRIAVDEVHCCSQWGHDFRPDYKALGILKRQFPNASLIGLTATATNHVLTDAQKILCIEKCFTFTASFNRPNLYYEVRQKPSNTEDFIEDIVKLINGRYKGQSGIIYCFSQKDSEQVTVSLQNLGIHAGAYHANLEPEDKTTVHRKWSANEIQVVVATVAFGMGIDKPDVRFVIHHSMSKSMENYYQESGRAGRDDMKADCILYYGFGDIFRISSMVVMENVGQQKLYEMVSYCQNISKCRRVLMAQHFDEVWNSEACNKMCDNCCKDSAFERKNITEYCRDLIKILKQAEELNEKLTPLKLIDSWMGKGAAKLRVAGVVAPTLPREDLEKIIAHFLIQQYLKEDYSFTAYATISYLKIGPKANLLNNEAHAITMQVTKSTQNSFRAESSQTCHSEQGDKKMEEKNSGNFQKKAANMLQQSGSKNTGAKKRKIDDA
Chain of Ferritin light chain (Equus caballus) (P02791 2-175 limits assumed): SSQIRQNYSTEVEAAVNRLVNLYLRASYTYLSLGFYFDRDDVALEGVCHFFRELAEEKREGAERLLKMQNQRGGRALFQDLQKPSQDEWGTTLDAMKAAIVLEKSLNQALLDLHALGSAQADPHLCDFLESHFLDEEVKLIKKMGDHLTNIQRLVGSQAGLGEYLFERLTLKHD
Chain of Ubiquitin carboxyl-terminal hydrolase 2 (Homo sapiens) (O75604 whole entry, looked up): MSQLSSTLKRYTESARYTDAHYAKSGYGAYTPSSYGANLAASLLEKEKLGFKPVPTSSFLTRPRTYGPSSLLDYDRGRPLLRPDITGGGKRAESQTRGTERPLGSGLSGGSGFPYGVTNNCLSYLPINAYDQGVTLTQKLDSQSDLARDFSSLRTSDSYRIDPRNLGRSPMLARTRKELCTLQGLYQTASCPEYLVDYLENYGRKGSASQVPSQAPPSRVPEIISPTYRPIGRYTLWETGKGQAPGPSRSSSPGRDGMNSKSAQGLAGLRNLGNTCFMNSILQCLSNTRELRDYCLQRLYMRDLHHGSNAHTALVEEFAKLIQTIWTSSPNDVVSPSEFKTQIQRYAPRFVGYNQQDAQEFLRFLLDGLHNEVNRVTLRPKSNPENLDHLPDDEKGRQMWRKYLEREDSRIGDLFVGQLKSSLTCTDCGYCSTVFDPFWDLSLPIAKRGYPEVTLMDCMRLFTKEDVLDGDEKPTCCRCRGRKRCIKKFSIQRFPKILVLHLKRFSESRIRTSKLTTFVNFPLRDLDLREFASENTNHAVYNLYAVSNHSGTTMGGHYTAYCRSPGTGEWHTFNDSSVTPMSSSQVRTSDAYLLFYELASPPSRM

For the compound `O=C(O)C(Cl)Cl`, the compound was called inactive in [1].
In the case of `CCCCOC(=O)c1ccccc1C(=O)OCc1ccccc1`, in test [1], the compound was classed as inactive.
Still for that read-out and setting: to `O=[N+]([O-])c1c2ccccc2cc2ccccc12` belongs “inactive”.
Turning to `CC[C@H](CO)Nc1nc(NCc2ccccc2)c2ncn(C(C)C)c2n1`, the Potency was 5.01 µM (active) in test [2]; 6.31 µM (active) in test [3]; 3.16 µM (active) in test [4]; 10 µM (active) in test [5]; 5.62 µM (active) in [6]; 5.62 µM (active) in [7]. Moreover, the Potency result in test [8] is “inactive”.
For the compound `O=[N+]([O-])c1cc([N+](=O)[O-])c2ccccc2c1`, the call in [1] was inactive.
Still for that read-out and setting: with `COC(C)(C)CCCC(C)C/C=C/C(C)=C/C(=O)OC(C)C` (centres undefined) the entry was “inactive”.
Take `NC(N)=NOCCC(N)C(=O)O` (centres undefined): the Potency result in [9], in [2], in test [3], in [4], in test [5] and in test [10] was “inactive” in each case. In addition, the Potency result in [6], in test [7], in test [13], in [14], in test [15] and in test [16] was “inactive” each time. Besides, the Potency result in test [8] and in test [17] was “inactive” each time. Also, the call in [11] and in test [12] was inactive.
Turning to `NCCc1c[nH]c2ccccc12`, the Potency result in test [9], in [18], in [5], in test [10], in [13] and in [14] was “inactive” each time. The Potency result in test [15], in test [16], in test [8] and in test [17] was “inactive” in each case. The result in test [11] and in test [12] was inactive.
Regarding `COc1ccc(C(c2ccc(OC)cc2)C(Cl)(Cl)Cl)cc1`, the call in test [1] was inactive.
Still for that read-out and setting: to `C1CCC(NC2CCCCC2)CC1` belongs “inactive”.
`CC1=NN=C(c2ccc(N)cc2)c2cc3c(cc2C1)OCO3`: the Potency entry in test [9], in [18], in test [10], in test [13], in test [14] and in test [15] was “inactive” each time. The Potency result in test [16], in [8] and in test [17] was “inactive” each time. In addition, the Potency in test [2] is 10 µM (active); in test [6], 8.91 µM (active). Also, the result in test [11] and in test [12] was inactive.
In the case of `CNCCc1ccc(O)c(O)c1`, the Potency result in [9], in test [18], in test [13], in [14], in test [15] and in test [16] was “inactive” throughout. Also, the Potency result in test [8] is “inactive”. The Potency in [3] was 8.91 µM (active); in [4] it was 12.6 µM (active); in test [6], 10 µM (active). In addition, the compound was classed as inactive in test [11] and in test [12].
As for `C=CC(=O)NCNC(=O)C=C`, the compound was classed as inactive in [1].
On to `C[C@@H](N)Cc1cnc[nH]1`, for which the Potency entry in test [9], in [3], in test [4], in [5], in [10] and in test [7] was “inactive” each time. In addition, the Potency entry in test [13], in test [14], in test [15], in test [16], in test [8] and in test [17] was “inactive” each time. In addition, the outcome in test [11] and in [12] was inactive.
As for `CC(Cc1ccc(O)cc1)NCC(O)c1cc(O)cc(O)c1` (centres undefined), the Potency result in test [9], in [18], in test [10], in test [13], in test [14] and in test [15] was “inactive” each time. Besides, the Potency result in [16], in test [8] and in test [17] was “inactive” in each case. For the same compound, the call in [11] was inactive.
As to `CC(=O)NCCc1c[nH]c2ccccc12`, the Potency entry in test [9], in test [18], in [3], in [4], in test [5] and in test [10] was “inactive” in each case. Moreover, the Potency result in [7], in [13], in test [14], in [15], in test [16] and in test [8] was “inactive” each time. Also, the Potency result in test [17] is “inactive”. The compound was called inactive in test [11] and in test [12].
In the case of `Cc1c(C(=O)c2cccc3ccccc23)c2cccc3c2n1[C@H](CN1CCOCC1)CO3`, the Potency result in test [9], in test [18], in [14], in test [8] and in [19] was “inactive” each time. Also, the Potency in test [3] was 7.94 µM (active); in [5], 12.6 µM (active); in test [6] it was 4.47 µM (active); in [15], 18.5 µM (active). Moreover, the compound was classed as inactive in [11] and in test [12].
In the case of `Clc1cnc(Oc2ccc(Oc3ncc(Cl)cc3Cl)cc2)c(Cl)c1`, the Potency result in test [9], in test [18], in [3], in test [4], in test [5] and in test [10] was “inactive” throughout. Also, the Potency entry in test [7], in [13], in test [14], in [15], in [16] and in [8] was “inactive” each time. The Potency result in [17] is “inactive”. Further, the compound was classed as inactive in test [11] and in [12].
Take `S=C(NC1CCCCC1)N1CCC(c2cnc[nH]2)CC1`: the Potency entry in test [9], in test [2], in test [5], in test [10], in test [13] and in test [14] was “inactive” each time. Also, the Potency result in [15], in test [16], in test [8] and in [17] was “inactive” throughout. Besides, the Potency in test [4] and in [6] was 11.2 µM (active) in each case. In addition, the compound was called inactive in test [11] and in test [12].
Consider `CCCCc1ccc(C(=O)O)nc1`, for which the Potency entry in test [9], in test [2], in test [3], in test [5], in test [10] and in [13] was “inactive” each time. In addition, the Potency entry in test [14], in [15], in test [16], in test [8] and in test [17] was “inactive” throughout. The outcome in test [11] and in [12] was inactive.
`NCCc1c[nH]c2ccc(O)cc12`: the Potency result in test [9], in [2], in test [3], in [4], in test [5] and in test [10] was “inactive” each time. For the same compound, the Potency entry in test [6], in [7], in test [13], in test [14], in test [15] and in test [16] was “inactive” in each case. Also, the Potency result in test [8], in test [17] and in [19] was “inactive” each time. The outcome in test [11] and in test [12] was inactive.
For `CCn1cc(C(=O)O)c(=O)c2cc3c(cc21)OCO3`, in [11], the result was inactive.
On to `O=C(N[C@H]1CN2CCC1CC2)c1ccc(Cl)cc1`, for which the Potency entry in test [19] is “inactive”.
